Compounds without any hit were thinned out: in the full panel of roughly 79,000, 15% have a hit. Calls of active or inactive are those of the source. Rule as the data show it: active = growth inhibition above about 70%; inactive = the rest.
How the values were obtained:
[1] = NCI Yeast Anticancer Drug Screen. Data for the rad50 strain (AID 155);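 also: 0% = growth of vehicle-only cultures of the same strain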; details: S. cerevisiae rad50 strain growth inhibition, active compounds read high
How it was run: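 Yeast carrying a defined DNA repair defect were exposed to test compounds, and growth was compared with vehicle-treated controls to give percent inhibition.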

[2] = NCI Yeast Anticancer Drug Screen. Data for the mec2-1 strain (AID 157); details: S. cerevisiae mec2-1 strain, active compounds read high
How it was run: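 Vehicle-treated cultures served as reference for growth inhibition of compound-exposed mec2-1 yeast.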

[3] = NCI Yeast Anticancer Drug Screen. Data for the sgs1 mgt1 strain (AID 161);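 also: 0% = growth of cultures given vehicle only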; details: S. cerevisiae sgs1 mgt1 strain, active compounds read high
How it was run: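 Inhibition of yeast growth, normalised to vehicle-treated controls, is reported for a strain bearing genetic alterations in DNA damage repair.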

[4] = NCI Yeast Anticancer Drug Screen. Data for the cln2 rad14 strain (AID 165);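 also: 0% = growth equal to vehicle treated cultures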; details: S. cerevisiae cln2 rad14 strain, active compounds read high
How it was run: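 Each compound was tested on cln2 rad14 yeast. Inhibition of growth was calculated against vehicle-exposed controls.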

[5] = NCI Yeast Anticancer Drug Screen. Data for the bub3 strain (AID 167); details: S. cerevisiae bub3 mutant strain, active compounds read high
How it was run: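 Compounds were applied to a genetically altered yeast strain carrying a cell-cycle control defect. Growth inhibition was scored against vehicle-treated controls.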

[6] = NCI Yeast Anticancer Drug Screen. Data for the mlh1 rad18 strain (AID 175); details: S. cerevisiae mlh1 rad18 strain growth inhibition, active compounds read high
How it was run: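 Vehicle-treated cultures served as the reference for growth inhibition in a yeast strain carrying DNA damage repair alterations exposed to each compound.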

[7] = at 5.0 µM (retest, dose inferred, filed as 0.5)
[8] = at 50.0 µM (retest, dose inferred, filed as 5.0)

Measured: growth inhibition

COc1cccc2c1C(=O)c1c(O)c3c(c(O)c1C2=O)C[C@@](O)(C(=O)CO)C[C@@H]3OC1CC(OC(C)=O)C(OC(C)=O)C(C)O1 (some centres not stated)
active: [1]; [7] 71% | [1]; [8] 98% | [1]; at 50.0 µM 86.8% | [2]; [8] 99% | [2]; at 50.0 µM 87.5% | [3]; [8] 99% | [3]; at 50.0 µM 90% | [4]; [8] 99% | [4]; at 50.0 µM 88.7% | [5]; [8] 99% | [5]; at 50.0 µM 88.9% | [6]; [8] 97% | [6]; at 50.0 µM 91.6%
inactive: [2]; [7] 36% | [3]; [7] 37% | [4]; [7] 41% | [5]; [7] 42% | [6]; [7] 48%

C=C(C)C1CC2(C)C(C)CC(O)CC2C(OC(=O)C=C(C)C)C1O (configuration not stated)
active: [1]; [8] 73% | [1]; at 50.0 µM 78.3% | [3]; [8] 78% | [3]; at 50.0 µM 79.8% | [5]; [8] 78% | [5]; at 50.0 µM 80.1% | [6]; [8] 82%
inactive: [1]; [7] 26% | [2]; [7] 12% | [2]; [8] 58% | [2]; at 50.0 µM 69.1% | [3]; [7] 21% | [4]; [7] 17% | [4]; [8] 25% | [4]; at 50.0 µM 47% | [5]; [7] 15% | [6]; [7] 32% | [6]; at 50.0 µM 69%

c1ccc2sc(SSN3CC4CCC(CC4)C3)nc2c1
active: [1]; [8] 91% | [2]; [8] 93% | [2]; at 50.0 µM 80.8% | [3]; [7] 75% | [3]; [8] 97% | [3]; at 50.0 µM 86.4% | [4]; [8] 89% | [5]; [8] 96% | [5]; at 50.0 µM 83.7% | [6]; [8] 89% | [6]; at 50.0 µM 80.7%
inactive: [1]; [7] 37% | [1]; at 50.0 µM 56.6% | [2]; [7] 19% | [4]; [7] 38% | [4]; at 50.0 µM 21.6% | [5]; [7] 55% | [6]; [7] 19%

S=C=Nc1ccc(N2CCOCC2)cc1
inactive: [2]; [7] 31% | [3]; [7] 41% | [4]; [7] 10% | [5]; [7] 26% | [6]; [7] 33%
active: [1]; [7] 96% | [1]; [8] 99% | [1]; at 50.0 µM 99.3% | [2]; [8] 100% | [2]; at 50.0 µM 99.7% | [3]; [8] 99% | [3]; at 50.0 µM 99.7% | [4]; [8] 99% | [4]; at 50.0 µM 96.3% | [5]; [8] 98% | [5]; at 50.0 µM 99.2% | [6]; [8] 99% | [6]; at 50.0 µM 99.2%

COC1=CC(=O)c2c(O)c3c(c(O)c2C1=O)CC(C)(O)OC3 (configuration not stated)
inactive: [2]; [7] 62% | [2]; at 50.0 µM 68.8% | [4]; [7] 21% | [4]; [8] 45% | [4]; at 50.0 µM 47.9% | [5]; [7] 51%
active: [1]; [7] 87% | [1]; [8] 92% | [1]; at 50.0 µM 78% | [2]; [8] 87% | [3]; [7] 89% | [3]; [8] 92% | [3]; at 50.0 µM 80.2% | [5]; [8] 73% | [5]; at 50.0 µM 74.6% | [6]; [7] 89% | [6]; [8] 97% | [6]; at 50.0 µM 82.7%

C/C=C/c1cc2c(c(=O)o1)C(=O)[C@@H](O)[C@H](C)O2
inactive: [1]; [7] 8% | [1]; [8] 17% | [1]; at 50.0 µM 23.5% | [2]; [7] 11% | [2]; [8] 21% | [2]; at 50.0 µM 2% | [3]; [7] 15% | [3]; [8] 30% | [3]; at 50.0 µM 34.5% | [4]; [7] 8% | [4]; [8] 11% | [4]; at 50.0 µM -1.15% | [5]; [7] 14% | [5]; [8] 28% | [5]; at 50.0 µM 18.9% | [6]; [7] 8% | [6]; [8] 26% | [6]; at 50.0 µM 60.3%

O=C(Nc1cccc(C(F)(F)F)c1)Oc1ccc(Cl)c2cccnc12
inactive: [2]; [7] 66%
active: [1]; [7] 77% | [1]; [8] 98% | [1]; at 50.0 µM 89.8% | [2]; [8] 99% | [2]; at 50.0 µM 91.8% | [3]; [7] 98% | [3]; [8] 99% | [3]; at 50.0 µM 92.8% | [4]; [7] 90% | [4]; [8] 98% | [4]; at 50.0 µM 88.9% | [5]; [7] 94% | [5]; [8] 99% | [5]; at 50.0 µM 91.7% | [6]; [7] 71% | [6]; [8] 99% | [6]; at 50.0 µM 91.7%

Oc1c(Cl)cc(Cl)cc1C=NCC1CCC(CN=Cc2cc(Cl)cc(Cl)c2O)CC1 (configuration not stated)
inactive: [1]; [7] 60% | [2]; [7] 41% | [3]; [7] 67% | [4]; [7] 39% | [4]; [8] 58%
active: [1]; [8] 86% | [1]; at 50.0 µM 87.5% | [2]; [8] 92% | [2]; at 50.0 µM 91% | [3]; [8] 96% | [3]; at 50.0 µM 90.3% | [4]; at 50.0 µM 80.1% | [5]; [7] 73% | [5]; [8] 94% | [5]; at 50.0 µM 88.4% | [6]; [7] 72% | [6]; [8] 97% | [6]; at 50.0 µM 85.8%

CN1CCC(c2ccccc2)(c2ccccc2)C(=O)C1
inactive: [1]; [7] 11% | [2]; [7] -5% | [3]; [7] 21% | [4]; [7] 15% | [4]; [8] 69% | [5]; [7] 34% | [6]; [7] 47%
active: [1]; [8] 95% | [1]; at 50.0 µM 95.2% | [2]; [8] 83% | [2]; at 50.0 µM 94% | [3]; [8] 95% | [3]; at 50.0 µM 93.8% | [4]; at 50.0 µM 74.3% | [5]; [8] 96% | [5]; at 50.0 µM 89.2% | [6]; [8] 95% | [6]; at 50.0 µM 94.5%
